Results: ChEMBL document CHEMBL2218924, “A broad activity screen in support of a chemogenomic map for kinase signalling research and drug discovery” (Biochem J, 2013)

Assays:
[1] = molecular target: Ephrin type-A receptor 4 (Homo sapiens) (UniProt P54764); conditions: at 1 µM
[2] = molecular target: Ephrin type-A receptor 4 (Homo sapiens) (UniProt P54764); conditions: at 10 µM
[3] = molecular target: Ephrin type-A receptor 5 (Homo sapiens) (UniProt P54756); conditions: at 1 µM
[4] = molecular target: Ephrin type-A receptor 5 (Homo sapiens) (UniProt P54756); conditions: at 10 µM
[5] = molecular target: T1, Ephrin type-B receptor 2 (Homo sapiens) (UniProt P29323); conditions: at 10 µM
T1 sequence (whole entry): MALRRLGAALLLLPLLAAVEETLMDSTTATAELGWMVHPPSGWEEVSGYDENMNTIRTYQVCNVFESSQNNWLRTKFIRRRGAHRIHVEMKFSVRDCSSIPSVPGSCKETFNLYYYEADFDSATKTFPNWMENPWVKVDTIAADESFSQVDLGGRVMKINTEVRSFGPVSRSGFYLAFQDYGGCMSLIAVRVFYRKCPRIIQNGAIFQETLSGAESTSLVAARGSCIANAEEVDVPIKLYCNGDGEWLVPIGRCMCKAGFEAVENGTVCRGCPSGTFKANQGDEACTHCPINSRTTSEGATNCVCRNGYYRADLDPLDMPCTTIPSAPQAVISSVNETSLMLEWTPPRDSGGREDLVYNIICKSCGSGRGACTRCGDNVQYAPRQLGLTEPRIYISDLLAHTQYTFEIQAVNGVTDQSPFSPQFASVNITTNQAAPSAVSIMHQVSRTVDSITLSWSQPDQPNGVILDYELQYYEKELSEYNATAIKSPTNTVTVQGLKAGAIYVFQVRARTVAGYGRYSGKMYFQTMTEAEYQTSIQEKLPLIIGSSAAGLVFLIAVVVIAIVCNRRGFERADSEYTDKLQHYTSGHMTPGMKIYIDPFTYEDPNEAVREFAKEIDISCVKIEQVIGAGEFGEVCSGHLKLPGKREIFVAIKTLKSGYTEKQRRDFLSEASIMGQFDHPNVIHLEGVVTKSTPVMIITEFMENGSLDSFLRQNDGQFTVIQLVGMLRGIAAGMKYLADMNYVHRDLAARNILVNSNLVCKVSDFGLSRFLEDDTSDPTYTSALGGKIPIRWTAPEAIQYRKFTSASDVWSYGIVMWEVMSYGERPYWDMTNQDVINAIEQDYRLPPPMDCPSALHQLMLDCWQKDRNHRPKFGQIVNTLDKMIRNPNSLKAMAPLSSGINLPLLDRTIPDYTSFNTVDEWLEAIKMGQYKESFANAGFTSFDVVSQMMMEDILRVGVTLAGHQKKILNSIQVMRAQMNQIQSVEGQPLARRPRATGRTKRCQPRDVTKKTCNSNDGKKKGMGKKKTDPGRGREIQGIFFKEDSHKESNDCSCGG

[6] = molecular target: T2, Ephrin type-B receptor 3 (Homo sapiens) (UniProt P54753); conditions: at 1 µM
T2 sequence (whole entry): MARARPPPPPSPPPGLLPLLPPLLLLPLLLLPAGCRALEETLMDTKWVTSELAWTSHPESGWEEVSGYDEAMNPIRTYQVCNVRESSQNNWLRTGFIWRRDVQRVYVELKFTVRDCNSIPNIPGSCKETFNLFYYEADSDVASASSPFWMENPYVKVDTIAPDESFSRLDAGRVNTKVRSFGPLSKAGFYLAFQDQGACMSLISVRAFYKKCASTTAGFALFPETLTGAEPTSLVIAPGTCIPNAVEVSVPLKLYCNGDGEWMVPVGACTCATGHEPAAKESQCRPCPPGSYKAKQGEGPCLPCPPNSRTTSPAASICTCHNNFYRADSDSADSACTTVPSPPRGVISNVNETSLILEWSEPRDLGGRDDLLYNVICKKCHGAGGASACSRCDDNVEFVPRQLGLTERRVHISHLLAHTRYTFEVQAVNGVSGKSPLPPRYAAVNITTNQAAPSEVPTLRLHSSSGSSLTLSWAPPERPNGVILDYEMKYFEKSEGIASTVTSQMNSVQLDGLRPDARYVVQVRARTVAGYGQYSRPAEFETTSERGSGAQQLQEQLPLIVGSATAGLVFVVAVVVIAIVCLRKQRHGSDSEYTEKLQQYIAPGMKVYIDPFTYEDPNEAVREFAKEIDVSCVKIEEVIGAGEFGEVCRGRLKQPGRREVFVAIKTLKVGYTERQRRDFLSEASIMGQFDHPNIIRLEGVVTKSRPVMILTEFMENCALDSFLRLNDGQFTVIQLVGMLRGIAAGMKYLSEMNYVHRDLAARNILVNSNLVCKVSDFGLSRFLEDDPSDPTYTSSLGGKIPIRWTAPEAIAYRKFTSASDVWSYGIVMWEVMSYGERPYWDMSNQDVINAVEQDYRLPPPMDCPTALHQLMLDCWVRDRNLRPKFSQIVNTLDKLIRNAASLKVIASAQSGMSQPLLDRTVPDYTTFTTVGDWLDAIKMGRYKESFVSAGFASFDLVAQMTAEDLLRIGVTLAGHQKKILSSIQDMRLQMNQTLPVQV

[7] = molecular target: T2, Ephrin type-B receptor 3 (Homo sapiens); conditions: at 10 µM
[8] = molecular target: T3, Ephrin type-B receptor 4 (Homo sapiens) (UniProt P54760); conditions: at 1 µM
T3 sequence (whole entry): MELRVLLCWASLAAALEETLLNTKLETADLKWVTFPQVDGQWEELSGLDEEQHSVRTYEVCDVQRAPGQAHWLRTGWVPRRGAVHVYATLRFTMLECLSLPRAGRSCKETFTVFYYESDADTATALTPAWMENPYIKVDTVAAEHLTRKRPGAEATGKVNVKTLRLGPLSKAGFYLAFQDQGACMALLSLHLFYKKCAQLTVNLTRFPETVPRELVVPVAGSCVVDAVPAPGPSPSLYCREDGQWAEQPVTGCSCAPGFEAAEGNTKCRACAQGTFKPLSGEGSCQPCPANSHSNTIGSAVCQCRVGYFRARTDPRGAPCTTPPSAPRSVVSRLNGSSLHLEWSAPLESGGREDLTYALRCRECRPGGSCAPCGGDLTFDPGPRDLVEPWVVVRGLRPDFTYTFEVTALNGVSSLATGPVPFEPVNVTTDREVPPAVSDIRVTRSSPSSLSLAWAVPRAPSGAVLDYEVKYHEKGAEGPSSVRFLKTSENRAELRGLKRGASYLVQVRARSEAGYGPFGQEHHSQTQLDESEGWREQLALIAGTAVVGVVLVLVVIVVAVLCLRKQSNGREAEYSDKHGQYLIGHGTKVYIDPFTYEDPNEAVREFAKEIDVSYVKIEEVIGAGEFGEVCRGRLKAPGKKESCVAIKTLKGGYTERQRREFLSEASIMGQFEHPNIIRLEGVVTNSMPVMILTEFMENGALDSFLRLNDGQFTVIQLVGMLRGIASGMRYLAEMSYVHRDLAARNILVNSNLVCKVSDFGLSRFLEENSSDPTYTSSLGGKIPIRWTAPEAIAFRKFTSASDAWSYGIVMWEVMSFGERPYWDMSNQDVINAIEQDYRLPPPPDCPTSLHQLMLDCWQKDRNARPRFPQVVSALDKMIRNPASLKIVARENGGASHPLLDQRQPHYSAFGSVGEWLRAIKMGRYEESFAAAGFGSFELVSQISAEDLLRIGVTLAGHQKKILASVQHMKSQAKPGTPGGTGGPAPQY

[9] = molecular target: T3, Ephrin type-B receptor 4 (Homo sapiens); conditions: at 10 µM
[10] = molecular target: Receptor tyrosine-protein kinase erbB-4 (Homo sapiens) (UniProt Q15303); conditions: at 1 µM
Sequence of Receptor tyrosine-protein kinase erbB-4 (Homo sapiens) (Q15303 whole entry): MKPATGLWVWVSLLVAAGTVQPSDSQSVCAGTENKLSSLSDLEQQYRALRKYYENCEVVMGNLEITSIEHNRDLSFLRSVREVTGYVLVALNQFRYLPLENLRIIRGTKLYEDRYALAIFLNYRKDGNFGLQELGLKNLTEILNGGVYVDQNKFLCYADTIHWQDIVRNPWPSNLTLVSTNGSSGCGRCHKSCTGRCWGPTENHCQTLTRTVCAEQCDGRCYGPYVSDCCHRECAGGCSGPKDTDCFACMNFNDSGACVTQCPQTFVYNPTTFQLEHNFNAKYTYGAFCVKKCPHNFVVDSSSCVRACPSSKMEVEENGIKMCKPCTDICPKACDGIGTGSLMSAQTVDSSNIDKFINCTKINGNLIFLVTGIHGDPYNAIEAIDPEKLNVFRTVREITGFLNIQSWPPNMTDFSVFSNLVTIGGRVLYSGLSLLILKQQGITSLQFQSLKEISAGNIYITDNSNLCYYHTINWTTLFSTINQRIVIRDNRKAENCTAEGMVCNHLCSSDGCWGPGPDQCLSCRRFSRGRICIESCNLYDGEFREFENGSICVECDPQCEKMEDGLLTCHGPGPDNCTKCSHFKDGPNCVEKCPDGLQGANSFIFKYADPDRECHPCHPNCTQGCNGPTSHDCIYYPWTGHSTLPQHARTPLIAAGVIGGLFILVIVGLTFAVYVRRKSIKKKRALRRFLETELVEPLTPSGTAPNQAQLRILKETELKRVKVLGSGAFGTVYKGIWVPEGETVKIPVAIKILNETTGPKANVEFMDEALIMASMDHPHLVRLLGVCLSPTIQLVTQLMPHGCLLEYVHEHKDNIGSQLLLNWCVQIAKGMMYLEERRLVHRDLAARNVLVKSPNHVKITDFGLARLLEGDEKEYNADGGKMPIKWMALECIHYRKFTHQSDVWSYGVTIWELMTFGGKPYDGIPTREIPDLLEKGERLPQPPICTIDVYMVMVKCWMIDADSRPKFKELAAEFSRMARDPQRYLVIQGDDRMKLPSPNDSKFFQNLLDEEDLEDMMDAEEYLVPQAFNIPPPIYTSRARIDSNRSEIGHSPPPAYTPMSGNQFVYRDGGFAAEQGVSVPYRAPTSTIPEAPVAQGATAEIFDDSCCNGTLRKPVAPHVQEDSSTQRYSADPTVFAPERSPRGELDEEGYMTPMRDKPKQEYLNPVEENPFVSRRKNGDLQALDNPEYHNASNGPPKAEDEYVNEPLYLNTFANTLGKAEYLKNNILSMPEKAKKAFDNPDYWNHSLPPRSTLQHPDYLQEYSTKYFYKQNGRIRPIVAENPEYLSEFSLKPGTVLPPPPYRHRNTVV

Sequence of Ephrin type-A receptor 4 (Homo sapiens) (P54764 whole entry): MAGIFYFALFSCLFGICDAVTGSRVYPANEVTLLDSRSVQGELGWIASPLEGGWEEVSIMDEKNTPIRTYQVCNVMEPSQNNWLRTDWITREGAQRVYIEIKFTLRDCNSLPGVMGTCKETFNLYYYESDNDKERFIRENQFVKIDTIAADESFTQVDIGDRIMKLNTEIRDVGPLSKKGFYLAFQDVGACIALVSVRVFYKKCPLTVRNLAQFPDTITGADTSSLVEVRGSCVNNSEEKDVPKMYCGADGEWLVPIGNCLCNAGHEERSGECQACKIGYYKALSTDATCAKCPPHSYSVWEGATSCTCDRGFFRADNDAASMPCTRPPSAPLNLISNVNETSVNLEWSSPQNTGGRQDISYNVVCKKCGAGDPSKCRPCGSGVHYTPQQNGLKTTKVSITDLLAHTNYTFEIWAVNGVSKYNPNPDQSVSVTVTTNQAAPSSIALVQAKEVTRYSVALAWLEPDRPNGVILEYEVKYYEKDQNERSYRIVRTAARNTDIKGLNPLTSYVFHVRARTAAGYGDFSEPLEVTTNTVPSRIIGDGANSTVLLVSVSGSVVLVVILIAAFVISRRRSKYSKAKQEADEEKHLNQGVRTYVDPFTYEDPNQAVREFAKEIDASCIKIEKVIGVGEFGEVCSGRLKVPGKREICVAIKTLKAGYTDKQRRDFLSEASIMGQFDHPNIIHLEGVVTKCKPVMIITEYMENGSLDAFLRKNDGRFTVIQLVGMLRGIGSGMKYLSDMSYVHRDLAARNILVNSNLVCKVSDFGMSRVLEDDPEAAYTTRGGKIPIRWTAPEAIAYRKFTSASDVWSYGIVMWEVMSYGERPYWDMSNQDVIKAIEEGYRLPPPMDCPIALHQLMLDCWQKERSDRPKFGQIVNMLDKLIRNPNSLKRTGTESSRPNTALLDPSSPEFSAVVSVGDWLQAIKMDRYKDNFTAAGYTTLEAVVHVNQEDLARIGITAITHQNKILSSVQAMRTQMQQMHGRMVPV
Sequence of Ephrin type-A receptor 5 (Homo sapiens) (P54756 whole entry): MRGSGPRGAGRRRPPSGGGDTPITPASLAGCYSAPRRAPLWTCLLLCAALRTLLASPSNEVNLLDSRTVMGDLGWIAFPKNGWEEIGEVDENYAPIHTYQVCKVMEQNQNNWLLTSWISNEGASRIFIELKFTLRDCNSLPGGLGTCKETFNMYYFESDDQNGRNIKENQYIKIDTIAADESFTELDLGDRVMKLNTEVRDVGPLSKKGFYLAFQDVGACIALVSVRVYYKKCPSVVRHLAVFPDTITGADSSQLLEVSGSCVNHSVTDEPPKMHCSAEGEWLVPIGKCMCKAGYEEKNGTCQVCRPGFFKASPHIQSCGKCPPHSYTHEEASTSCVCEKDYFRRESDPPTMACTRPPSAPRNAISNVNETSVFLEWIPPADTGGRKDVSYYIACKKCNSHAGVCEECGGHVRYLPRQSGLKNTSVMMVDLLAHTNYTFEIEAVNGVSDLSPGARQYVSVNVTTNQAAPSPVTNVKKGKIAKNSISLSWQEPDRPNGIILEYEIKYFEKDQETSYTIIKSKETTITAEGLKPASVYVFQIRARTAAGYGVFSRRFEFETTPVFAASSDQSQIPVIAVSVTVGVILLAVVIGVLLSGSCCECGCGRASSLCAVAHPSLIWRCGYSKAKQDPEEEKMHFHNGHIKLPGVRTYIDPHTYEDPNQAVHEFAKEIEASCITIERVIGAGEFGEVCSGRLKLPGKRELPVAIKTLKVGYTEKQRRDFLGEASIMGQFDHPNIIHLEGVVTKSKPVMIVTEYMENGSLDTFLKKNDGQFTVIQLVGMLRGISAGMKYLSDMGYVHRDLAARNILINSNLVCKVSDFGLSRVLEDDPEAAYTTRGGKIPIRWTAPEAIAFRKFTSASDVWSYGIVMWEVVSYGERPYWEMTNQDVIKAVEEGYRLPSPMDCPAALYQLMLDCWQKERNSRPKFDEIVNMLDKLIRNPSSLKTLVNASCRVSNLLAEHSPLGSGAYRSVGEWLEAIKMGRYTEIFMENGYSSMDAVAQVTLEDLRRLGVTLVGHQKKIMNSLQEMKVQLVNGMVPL

`O=C1c2ccccc2-c2nc3nnnn3nc21` showed a residual activity [1] of 115%, a residual activity [2] of 102% and a residual activity [3] of 115%. The residual activity [4] was 124%, the residual activity [5] was 138% and the residual activity [6] was 108% (inactive). For the same compound, the residual activity [7] was 133%, the residual activity [8] was 118% and the residual activity [9] was 115%. For the same compound, the residual activity [10] was 106%.
